Data from PubChem BioAssay (NCI).
The panel holds about 79,000 compounds, 15% with a hit somewhere; the sample as a whole holds those more often. Unmarked numbers belong to inactive results. Activity calls are given as the source filed them. Cut-off read from the data, not from the text of the source: active = growth inhibition above about 70%; inactive = the rest.

Experiment: NCI Yeast Anticancer Drug Screen. Data for the bub3 strain (AID 167)
Conditions: S. cerevisiae bub3 mutant strain, at 50.0 µM, hits give high values
Procedure, shortened: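 Mutant yeast screening strain plus compound; vehicle-treated cultures serve as the 0% inhibition reference.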

Compound | growth inhibition
CC(/C=N/NS(=O)(=O)c1ccc(C)cc1)=C(c1ccccc1)c1ccccc1 | 70.4% (active)
CCOC(=O)Cc1cc(=O)oc2c(CN3CCN(c4ccc(C)cc4)CC3)c(O)ccc12 | 26.8%
Clc1ccc(/C=N\Nc2c3ccccc3nc3ccccc23)cc1Cl | 28.1%
CNC(=O)c1cc(NC(=O)c2ccc(C(=O)Nc3cc(C(=O)NC)cc(C4=NCCN4)c3)cc2)cc(C2=NCCN2)c1 | 98.7% (active)
O=P1(O)c2ccccc2CS(=O)(=O)Cc2ccccc21 | -19.8%
CC1=C(C(=O)NCc2ccccc2)C(c2ccccc2[N+](=O)[O-])C(C(=O)NCc2ccccc2)=C(C)N1 | 81.1% (active)
Oc1ccc(C2CCCCC2)cc1 | 48.6%
CCN(CC)CCOc1cccc2c1C(=O)c1c(O)cccc1C2=O | 35.9%
CCN(CC)C1Oc2cc3c(cc2C(c2ccc(OC)cc2)C1C)OCO3 (stereo unspecified) | 84.5% (active)
COc1ccc(C2C3CCCC(C(c4ccc(OC)cc4)N2C)C32NC(=O)NC2=O)cc1 (stereo unspecified) | 97.8% (active)
Clc1ccc(SSc2ccc(Cl)cn2)nc1 | 82.8% (active)
CN=c1sc2c(n1C)C(=O)c1ccccc1C2=O | 65.9%
O=C(Nc1cccc(Cl)c1)OCCOC(=O)Nc1cccc(Cl)c1 | 99.4% (active)
O=[N+]([O-])c1ccc2c(c1)Cc1cc(Cl)ccc1-2 | -14.3%
Cc1c(-c2ccccc2)ccnc1/C=N/NC(=S)NCCc1ccccc1 | 77.7% (active)
O=C(O)CCC(=O)NCCNC(=O)CC(=O)O | -1.55%
